Measurements reported in PubChem BioAssay AID651820 (National Center for Advancing Translational Sciences (NCATS), 2012).
Among all 340,000 compounds or so, about 12,000 (3.5%) were called active. Entries that show only a call come without a potency. Roughly 18% stayed inconclusive and do not appear here. Only a selection was taken, and actives are over-represented in it overall. Values without a mark were called inactive. Calls follow the shape of the dose curve; as a rule, active = well fitted inhibition curve with a large enough effect; inconclusive = small, poorly fitted or top-dose-only effect, or another doubt; inactive = no such curve, though single readings can be large or run the other way.

Assay: qHTS Assay for Inhibitors of Hepatitis C Virus (HCV)
Settings: Huh7.5.1 HCVcc-Cre infection, luciferase reporter, 44 h; series mostly up to 41.8 µM
Procedure, shortened: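 Cells seeded at 1,000/well and cultured 4 h, then compounds added followed by HCVcc-Cre virus (~0.5 moi). After 44 h further culture, luciferase substrate was added, plates held 15 min at room temperature, and luminescence read for 15 sec.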
Potency is read from the fitted curve at half-maximal effect.

| Structure (SMILES) | Potency | activity change, negative = inhibition |
| --- | --- | --- |
| CC(C#N)(NC(=O)CN1CCN(S(=O)(=O)c2cc(C(F)(F)F)ccc2Cl)CC1)C1CC1 (centres undefined) | inactive |  |
| CCn1c(NCCc2ccc(OC)c(OC)c2)nc2c1c(=O)n(C)c(=O)n2C | 11.2 µM (active) |  |
| CCC1CCCCN1C(=S)NC(=O)c1ccco1 (centres undefined) | inactive |  |
| Cc1ccc(COC(=O)CN2C(=O)NC3(CCCC3)C2=O)cc1 | inactive |  |
| CCCN(C(=O)CSc1nnc(N)s1)c1c(N)n(Cc2ccccc2)c(=O)[nH]c1=O | inactive |  |
| CC[n+]1cc(C)ccc1/C=C/c1ccc(N(C)C)cc1 | 5.62 µM (active) |  |
| O=C1/C(=C/c2ccc3c(c2)OCO3)CCC/C1=C\c1ccc2c(c1)OCO2 | inactive |  |
| Cc1cc(NC(=O)C(C)N2C(=O)c3ccccc3S2(=O)=O)no1 (centres undefined) | inactive |  |
| COc1ccc(Cc2nc(-c3ccccn3)no2)cc1OC | inactive |  |
| O=S(=O)(c1ccccc1)N1CCC(c2ccccc2)CC1 | inactive |  |
| CCN(CC(=O)Nc1ccc(NC(C)=O)cc1)C(=O)CSC(=S)N1CCCC1 | inactive |  |
| COCCNc1nnc(SCC(=O)NNC(=O)c2ccco2)s1 | inactive |  |
| COc1cc(/C=C/C(=O)OCC(=O)c2ccccc2)cc(OC)c1OC | inactive |  |
| COc1ccc(S(=O)(=O)N(C)C[C@H]2Oc3ccc(NS(=O)(=O)c4cccs4)cc3CC(=O)N([C@H](C)CO)C[C@H]2C)cc1 | inactive |  |
| CN(CC(=O)Nc1cccc(F)c1)C(=O)CC1CCCC1 | inactive |  |
| COc1cc(C(=O)N2CCN(S(=O)(=O)c3ccc(C(C)C)cc3)CC2)ccc1OCC(=O)N1CCOCC1 | inactive |  |
| CCOc1ccc2oc(C(=O)N(CC)CC(=O)Nc3ccc(NC(C)=O)cc3)c(C)c2c1 | inactive |  |
| CCCc1nc2ccccc2c(C(=O)OCC(=O)c2ccc3c(c2)NC(=O)CO3)c1CC | inactive |  |
| COc1cc(/C=C/C(=O)OCC(=O)NCCCc2ccccc2)ccc1O | inactive |  |
| Cc1ccc(NC(=O)C(C)Sc2nnc(C3CC3)n2C2CC2)cc1S(=O)(=O)N1CCOCC1 (centres undefined) | inactive |  |
| CCS(=O)(=O)N1CCCC(C(=O)NCc2ccc(C)cc2)C1 (centres undefined) | inactive |  |
| Oc1[nH]c2ccccc2c1N=Nc1c(F)c(F)c(F)c(F)c1F | inactive |  |
| CN(C(=O)CSc1cccc[n+]1[O-])C1CCCCC1 | inactive |  |
| O=C(Cc1ccccc1)n1nc(-c2ccccc2)nc1NCc1ccco1 | inactive |  |

| Structure (SMILES) | Potency | activity change, negative = inhibition |
| --- | --- | --- |
| CCCCNc1nc2c(c(=O)n(C)c(=O)n2C)n1Cc1cccc(OC)c1 | 6.31 µM (active) |  |
| c1ccc2c(c1)CSc1sccc1C2=C1CCNCC1 | 15.8 µM (active) |  |
| COc1ccc(NC(=O)/C(N=Nc2cccc(S(=O)(=O)Nc3ccc(SC(F)F)cc3)c2)=C(\C)O)cc1 | inactive |  |
| O=[N+]([O-])c1ccc(N2CCSCC2)cc1O | inactive |  |
| O=C1COc2c1ccc(O)c2O | inactive |  |
| CCCCN(C(=O)C1CCC1)c1c(N)n(Cc2ccccc2)c(=O)[nH]c1=O | inactive |  |
| COc1cccc(NC(=O)C2C(c3ccccc3)C2(Cl)Cl)c1 (centres undefined) | 12.6 µM (active) |  |
| Clc1ccc(C2=CSC3=Nc4cccc5cccc(c45)N23)cc1 | 5.01 µM (active) |  |
| Cc1ccc(S(=O)(=O)N(C)C)cc1NC(=O)COC(=O)/C=C/c1cccs1 | inactive |  |
| CC(=O)Nc1ccc(NC(=O)CSC2=NS(=O)(=O)c3ccccc3N2)cc1 | inactive |  |
| Cc1cccc(NC(=O)c2ccc([N+](=O)[O-])o2)c1 | 3.55 µM (active) |  |
| Cc1sc2c(c1C)c(=O)n(-c1ccccc1)c(=O)n2CC(=O)NCC1CCCO1 (centres undefined) | inactive |  |
| c1ccc(-c2nnc(N3CCOCC3)c3ccccc23)cc1 | inactive |  |
| Clc1cccc(-c2nc(NCC3CCCO3)c3ccccc3n2)c1 (centres undefined) | inactive |  |
| COc1ccc(-c2ccc3c(c2)C2CC3CCN2CCC#N)cc1 (centres undefined) |  | -2.86% [at 8.37 µM] |
| COc1cccc(NC(=O)CSc2nccn(-c3ccc4c(c3)OCCO4)c2=O)c1 | inactive |  |
| CC(Cc1ccccc1)NCCC(c1ccccc1)c1ccccc1 (centres undefined) | 10 µM (active) |  |
| Cc1ccc(C)c(NS(=O)(=O)c2cc(Br)cnc2N)c1 | inactive |  |
| COc1ccc(CN2CCC(n3nccc3NC(=O)CCCc3ccccc3)CC2)cc1C | 10 µM (active) |  |
| COc1cccc(CNc2nc3nc4c(c(=O)n3[nH]2)CCC4)c1 | inactive |  |
| O=C(O)COc1ccc(/C=N/O)cc1Br | inactive |  |
| CCOc1ccc(NC(=O)NNC(=O)c2ccc(Cl)cc2Cl)cc1 | inactive |  |
| Cc1nn(Cc2ccccc2)c(C)c1C(=O)N1CCN(CC(=O)Nc2ccccc2Cl)CC1 | inactive |  |
| c1ccc(-c2nc(NCc3ccco3)c3ccccc3n2)cc1 | 10 µM (active) |  |

| Structure (SMILES) | Potency | activity change, negative = inhibition |
| --- | --- | --- |
| c1ccc2c(NCC3CCCO3)nc(-c3ccncc3)nc2c1 (centres undefined) | 10 µM (active) |  |
| COC(=O)Cc1ccc(OC(=O)C2CCN(S(=O)(=O)c3ccc(OC)c(OC)c3)CC2)cc1 | inactive |  |
| CN(CC(=O)Nc1cccc(F)c1)C(=O)C1CSC2(C)CCC(=O)N12 (centres undefined) | inactive |  |
| S=C(NCC1CCCO1)N1CCN(c2ccc(Cl)c(Cl)c2)CC1 (centres undefined) | 10 µM (active) |  |
| COc1ccc(NS(=O)(=O)c2ccc(Oc3c(C#N)cccc3C#N)cc2)cc1 | 17.8 µM (active) |  |
| CCCNS(=O)(=O)c1ccc(CCC(=O)N2CCCC2)cc1 | inactive |  |
| Cc1ccc(C(=O)CSc2ccccc2C(=O)O)cc1 | inactive |  |
| COc1cc(C=O)c(Br)cc1OCC(=O)NCc1ccccc1 | inactive |  |
| COCCNc1nc(-n2nc(C)cc2C)nc2sc3c(c12)CCCC3 | 10 µM (active) |  |
| COc1cc(CNC2CCCC2)c(Br)cc1OCc1ccccc1 | 5.62 µM (active) |  |
| CCc1ccc(-c2nn(-c3ccccc3C)cc2C(=O)N2CCN(C3CCS(=O)(=O)C3)CC2)cc1 (centres undefined) | inactive |  |
| CCc1cccc(CC)c1NC(=S)NCc1ccc2[nH]c(C)cc2c1 | 14.1 µM (active) |  |
| Cc1ccc(C(=O)NCC(c2cccs2)N(C)C)cc1S(=O)(=O)N1CCOCC1 (centres undefined) | inactive |  |
| COc1ccc(-n2nnnc2SCc2nc(N)nc(N3CCOCC3)n2)cc1 | inactive |  |
| COc1ccccc1N(C)S(=O)(=O)c1ccc(C(=O)N2CCC(C(N)=O)CC2)cc1 | inactive |  |
| COc1ccc(/C=C2\SC(=S)N(CCCC(=O)NC3CCCC3)C2=O)cc1OC | inactive |  |
| CCOc1ccc(CC(=O)NCCS(=O)(=O)N2CCN(c3ccccc3)CC2)cc1 |  | -0.883% [at 8.37 µM] |
| Cc1noc(C)c1S(=O)(=O)N(C)C[C@H]1Oc2ccc(NC(=O)C3CC3)cc2C(=O)N([C@H](C)CO)C[C@@H]1C | inactive |  |
| Cc1cn(COC/C=C/c2ccccc2)c(=O)[nH]c1=O | inactive |  |
| COC(C/C=C/C(=O)[C@@H](C)OCc1ccccc1)OC | inactive |  |
| O=C(CCNC(=O)c1ccc(Cl)cc1)NC1CCCc2ccccc21 (centres undefined) | inactive |  |
| CCOc1ccc(S(=O)(=O)NCCC(=O)NCC(C)(C)N2CCOCC2)cc1 | inactive |  |
| O=C(Nc1cccc(-c2cscn2)c1)C1CCN(Cc2ccsc2)CC1 | inactive |  |
| O=C(NCc1ccc2c(c1)OCO2)c1c(-c2ccsc2)sc2ccccc12 | inactive |  |

| Structure (SMILES) | Potency | activity change, negative = inhibition |
| --- | --- | --- |
| C/C(=N\Nc1ccccc1)c1cccs1 | inactive |  |
| O=C(OCc1nnc(-c2ccccc2)o1)c1cc(=O)[nH]c2ccccc12 | inactive |  |
| O=C(OCC(=O)N1CCN(C(=O)c2ccco2)CC1)c1ccc(Cl)c(Cl)c1 | inactive |  |
| O=C(CCCCCn1c(=S)[nH]c2cc3c(cc2c1=O)OCO3)N1CCN(c2ccc(F)cc2)CC1 | inactive |  |
| O=C(Nc1ccc2nc3n(c(=O)c2c1)CCCCC3)c1ccccc1Cl | inactive |  |
| O=C(O)CCCc1ccccc1 | inactive |  |
| NC(=O)C1CCN(C(=O)COc2cccc3cccnc23)CC1 | inactive |  |
| CCN(CC)CCCNC(=O)c1cc2c(=O)[nH]c3ccc(C)cc3c2s1 | inactive |  |
| CN(c1ccccc1)S(=O)(=O)c1ccc(C(=O)NCCc2ccccc2)cc1 | inactive |  |
| Cn1c(CCN2CCCC2)nc2cc(NS(=O)(=O)c3ccccc3)ccc21 | inactive |  |
| COc1ccc(CCC(=O)c2ccc(OC)cc2)cc1 | inactive |  |
| O=C(COC(=O)c1ccc(F)c(S(=O)(=O)N2CCOCC2)c1)NCc1ccc2c(c1)OCO2 | inactive |  |
| COc1ccccc1NC(=O)CSc1nc2sc3c(c2c(=O)n1-c1ccccc1)CCN(C)C3 | inactive |  |
| O=C(/C=C/c1ccc(F)cc1)Nc1cccc(S(=O)(=O)Nc2cccc(C(F)(F)F)c2)c1 | inactive |  |
| CCCC(=O)N1CCN(c2nnc(-c3ccc(C)cc3)c3ccccc23)CC1 | 12.6 µM (active) |  |
| O=[N+]([O-])c1ccc(N2CCN(S(=O)(=O)c3ccc4ccccc4c3)CC2)cc1NCc1ccco1 | inactive |  |
| CN(C)CCn1c2c(c(SCC(=O)Nc3ccccc3C(F)(F)F)nc1=O)CCCC2 | inactive |  |
| NC(=O)NC(=O)CSc1nc2cc([N+](=O)[O-])ccc2n1-c1cccc(C(F)(F)F)c1 | 10 µM (active) |  |
| CCOc1cc(N2CCOCC2)c(OCC)cc1NC(=O)COc1cccc2cccnc12 | 7.94 µM (active) |  |
| O=C(NCc1ccccc1Cl)C(=O)NCC1CCCN1S(=O)(=O)c1cccs1 (centres undefined) | inactive |  |
| O=[N+]([O-])c1ccc(COc2ccccc2CN2CCOCC2)cc1 |  | -17.2% [at 8.37 µM] |
| Nc1cccnc1Sc1ccccc1 | inactive |  |
